Data from PubChem BioAssay AID1942 (Johns Hopkins Ion Channel Center, 2009).
In all, about 2,400 compounds went through this assay and about 580 (24%) were called active.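 Rule for the calls: active = activity change at or above the mean plus 3 SD of buffer wells without dofetilide, per plate; inactive = the rest.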 The list is a sample of the results.

Each compound was assayed against Potassium voltage-gated channel subfamily KQT member 2 (Rattus norvegicus) (UniProt O88943) (assay: rat KCNQ2 channel activation by compounds alone, confirmation, counter-screen for hERG block protector project, cell-based, CHO, FluxOR thallium flux (AID 1942;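 note: normalized value minus buffer-control mean plus three SD of buffer wells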)). Conditions: CHO-KCNQ2 cells, FluxOR thallium flux fluorescence; at 10 µM; hits give high values.
Chain of Potassium voltage-gated channel subfamily KQT member 2 (Rattus norvegicus) (O88943 whole entry, looked up): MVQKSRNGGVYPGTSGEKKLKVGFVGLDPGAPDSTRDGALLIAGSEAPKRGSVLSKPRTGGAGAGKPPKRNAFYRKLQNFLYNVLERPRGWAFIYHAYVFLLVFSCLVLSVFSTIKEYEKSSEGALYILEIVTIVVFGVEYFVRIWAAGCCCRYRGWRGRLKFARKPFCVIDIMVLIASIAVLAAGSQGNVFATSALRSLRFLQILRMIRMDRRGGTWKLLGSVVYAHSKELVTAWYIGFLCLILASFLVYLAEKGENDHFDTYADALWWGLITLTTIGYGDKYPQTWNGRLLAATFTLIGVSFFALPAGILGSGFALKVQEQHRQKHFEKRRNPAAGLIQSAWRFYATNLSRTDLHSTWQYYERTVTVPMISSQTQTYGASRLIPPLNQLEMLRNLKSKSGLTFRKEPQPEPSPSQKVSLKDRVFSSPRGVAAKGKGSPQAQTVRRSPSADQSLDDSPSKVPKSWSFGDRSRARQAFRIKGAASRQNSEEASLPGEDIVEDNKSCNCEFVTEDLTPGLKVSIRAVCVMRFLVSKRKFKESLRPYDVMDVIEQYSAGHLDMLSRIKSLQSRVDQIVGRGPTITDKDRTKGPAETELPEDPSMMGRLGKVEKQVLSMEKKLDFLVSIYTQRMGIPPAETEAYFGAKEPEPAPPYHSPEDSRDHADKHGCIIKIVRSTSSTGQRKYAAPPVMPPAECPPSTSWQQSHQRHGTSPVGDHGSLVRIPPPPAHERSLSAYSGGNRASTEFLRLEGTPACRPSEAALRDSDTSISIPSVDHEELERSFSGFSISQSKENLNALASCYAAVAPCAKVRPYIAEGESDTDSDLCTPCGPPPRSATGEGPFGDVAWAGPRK

Structure (SMILES) | activity change, less the hit threshold
CCCCn1nc(NC(=O)COC)c2cc3ccc(C)cc3nc21 | -8.8% (inactive)
Cc1ccccc1C(=O)NNC(=O)C(=O)Nc1cccc(Cl)c1C | 17.7% (active)
O=c1ccn(CCCBr)c(=O)[nH]1 | -13.2% (inactive)
Cc1ccc(C(C)NC(=O)C2CCCC2)cc1C (configuration not stated) | 37.3% (active)
O=C(N/N=C/c1ccccn1)c1cc(-c2ccc(Br)cc2)nc2ccccc12 | -26.1% (inactive)
O=C1C=C(Nc2cccc3cccnc23)c2ccccc2C1=O | -8.1% (inactive)
O=C(NC(=S)N1CCc2ccccc21)c1ccccc1Cl | 65.2% (active)
CC1=NN(C(=O)c2ccc(Cl)cc2)C(O)(c2ccccc2)C1 (configuration not stated) | -5.5% (inactive)
O=C(O)C1C2CCC(O2)C1C(=O)Nc1ccc(F)c(Cl)c1 (configuration not stated) | -21% (inactive)
COc1ccccc1C(=O)NNC(=S)NC(=O)c1sc2ccccc2c1Cl | 19.7% (active)
Cc1sc2ncnc(SCC(=O)NC(=O)c3cccn3C)c2c1C | -2.4% (inactive)
CNC(=O)CSc1nnc(-c2ccco2)n1-c1ccc(C)cc1 | -16.3% (inactive)
COc1ccc(S(=O)(=O)N2CCCC(C(=O)Nc3ccc(OC)c(OC)c3)C2)cc1 (configuration not stated) | -17.4% (inactive)
COc1cc(/C=C/C(=O)O)ccc1OS(=O)(=O)c1cc(C)ccc1C | -16.4% (inactive)
O=C1CN(C(=O)COc2ccccc2F)c2ccccc2N1 | -18.7% (inactive)
COc1ccc(-c2cnn(C3CCS(=O)(=O)C3)c2N)cc1 (configuration not stated) | -16.8% (inactive)
CCn1ncc(Cl)c1C(=O)NC(=S)Nc1ccccc1Br | 29.9% (active)
CC1CCN(C(=O)CSc2nnc(CNC(=O)c3ccco3)o2)CC1 | -12.8% (inactive)
C/C(Nc1cccc(F)c1)=C(/C#N)C(N)=O | -14.7% (inactive)
Cc1cc2ccccn2c1C(=S)NC(=O)c1ccccc1 | 40.3% (active)
S=c1[nH]nc(-c2ccco2)n1/N=C/C(Cl)=C/c1ccccc1 | -17.6% (inactive)
CCc1ccc(NC(=O)C(=O)NNC(=O)COc2cccc(OC)c2)cc1 | 14.3% (active)
O=C(NC(=S)Nc1nc(-c2ccccc2)cs1)c1cccs1 | -22.7% (inactive)
COc1ccccc1C(=O)NNC(=O)C(=O)NC1CCCCC1 | 49.7% (active)
CCN(CC(=O)Nc1c(F)cccc1F)C(=O)c1ccc(Cl)c(S(=O)(=O)N2CCCCC2)c1 | -23.2% (inactive)

Structure (SMILES) | activity change, less the hit threshold
CCN(CC)c1ccc(NC(=S)NC(=O)c2cccs2)cc1 | -9.5% (inactive)
Cc1ccc(NC(=O)CN2C(=O)N/C(=C/c3ccccc3OCc3cccc(C(=O)O)c3)C2=O)cc1 | -18.7% (inactive)
CC1=Nc2ccc(C)cc2/C1=C/c1c(N)n2c(S(=O)(=O)C(C)C)nsc2nc1=O | -27% (inactive)
Nc1ccc(C(=O)OCC(=O)N2CCN(C(=O)c3ccco3)CC2)cc1[N+](=O)[O-] | -23.4% (inactive)
CC(C)CCn1c(=S)[nH]c2ncccc2c1=O | -3.7% (inactive)
Cc1nc(Oc2ccc(Cl)cc2)c2oc3ccccc3c2n1 | -15.6% (inactive)
Cc1cc(C)c(NC(=O)C2CC3CCC2C3)c(C)c1 (configuration not stated) | 75.9% (active)
Cc1ccc(-c2nc(CSCC(=O)N3CCOCC3)c(C)o2)cc1 | -25.1% (inactive)
CCc1ccc(NC(=O)C(=O)NNC(=O)c2ccc(OC)cc2)cc1 | 100% (active)
NNC(=O)CNc1ccccc1Cl | -15.1% (inactive)
COc1cc(C2NC(=O)NC(C)=C2C(=O)OCC2CCCCC2)ccc1O (configuration not stated) | -7.2% (inactive)
COc1cc2c(cc1OC)C(c1ccc([N+](=O)[O-])cc1)N(C(C)=O)CC2 (configuration not stated) | -27% (inactive)
O=C(NC(=S)N1CCN(c2ccc(F)cc2)CC1)c1cccs1 | 25.4% (active)
COc1cc(/C=N/Nc2nc(N3CCCC3)nc(N3CCCC3)n2)ccc1OCc1ccccc1F | -23.8% (inactive)
CC(=O)C1=C(C)NC(=O)NC1/C=C/c1ccccc1 (configuration not stated) | -23% (inactive)
O=C(NC(=S)Nc1ccccc1Cl)c1csnn1 | 71.3% (active)
Cc1cc(SC#N)cc(C)c1NC(=O)CCl | 19.1% (active)
CN1C(=O)NC(c2cccc([N+](=O)[O-])c2)C2=C1CC(C)(C)CC2=O (configuration not stated) | -22.1% (inactive)
O=C(O)c1cc(N/N=C/c2ccc(-c3ccccc3)cc2)ccc1Cl | -22.4% (inactive)
Cc1ccc(C(C(=O)NC(C)(C)C)N(Cc2cccnc2)C(=O)C(=O)NC2CCCCC2)o1 (configuration not stated) | -14.6% (inactive)
N#Cc1cccc(NC(=O)c2nc(-c3ccccc3)n(-c3ccccc3)n2)c1 | -22.3% (inactive)
Nc1ccc(NC(=O)Nc2ccc(N)cc2)cc1 | -14.5% (inactive)
Cc1[nH]c(-c2ccccn2)nc(=S)c1Cl | 92% (active)
COCCNC(=O)C1CCN(S(=O)(=O)N2CCC3(CC2)OCCO3)CC1 | -21.8% (inactive)
O=C(c1ccco1)N(c1ccccn1)c1ccccn1 | -21.4% (inactive)

Structure (SMILES) | activity change, less the hit threshold
C=C(C)CNC(=S)Nc1nc2c(cc1C(=O)OCC)CCCC2 | -9.5% (inactive)
CCOc1ccc(C(=O)NC(=S)N(Cc2ccccc2)Cc2ccccc2)cc1 | -5.6% (inactive)
Cc1csc(NC(=O)C2C3C=CC(C3)C2C(=O)O)n1 (configuration not stated) | -13.2% (inactive)
O=C(COC(=O)c1cc(Br)ccc1O)Nc1cccnc1Cl | -19.3% (inactive)
CNC(=O)c1ccc(NC(=O)CN2c3cccc4cccc(c34)S2(=O)=O)cc1 | -18.1% (inactive)
CC(C)(C)C1(O)CC(C(F)(F)F)=NN1C(=O)Cc1ccc([N+](=O)[O-])cc1 (configuration not stated) | -20.8% (inactive)
Cc1cc(C)c2nc(NC(=O)CN3C(=O)NC4(CCCC4)C3=O)sc2c1 | -9% (inactive)
O=c1cc(-c2ccccc2)nc2c(-c3ccccc3)c(C(F)(F)F)[nH]n12 | 59.6% (active)
Cc1ccc(NC(=O)COc2cccnc2[N+](=O)[O-])cc1S(=O)(=O)N1CCOCC1 | -18.2% (inactive)
O=c1oc2ccccc2c2c1nc(C(F)(F)F)n2-c1ccccc1 | -18.1% (inactive)
Cc1[nH]n(-c2ccc(F)cc2)c(=O)c1/C=N/c1sc2c(c1C#N)CCCC2 | 21.6% (active)
COc1ccc(C(=O)CC(=O)C(=O)Nc2ccc(C)c(C)c2)cc1 | -11.4% (inactive)
O=C(NC(=S)Nc1ccccc1N1CCCC1)c1cccs1 | -17.3% (inactive)
Cc1oc2cc(O)ccc2c(=O)c1N1C(=O)c2ccccc2C1=O | -14.7% (inactive)
CCCOC(=S)NC(=O)c1sc2ccccc2c1Cl | 10% (active)
CC(C)(C)NC(=O)C(=O)NNC(=O)c1cccc(Br)c1 | 16.4% (active)
CCN1C(=O)/C(=C/c2ccc(C)s2)NC1=S | 36.1% (active)
Cc1ccc(NC(=O)CCc2nc3sc4c(c3c(=O)[nH]2)CCCC4)c(Br)c1 | -14.8% (inactive)
Cc1cc(=O)[nH]c(SCC(=O)Nc2ccccc2C#N)c1C#N | -14.5% (inactive)
Cc1ccc2c(c1)c1c(n2CC(O)Cn2nc(C)c(Br)c2C)CCCC1 (configuration not stated) | -17.5% (inactive)
Cc1cnc(C(=O)Nc2nccs2)cn1 | -18.4% (inactive)
Cc1nc(SCC(=O)NCC2CCCO2)c2c3c(sc2n1)CCCC3 (configuration not stated) | 11.1% (active)
CCCn1c(CC)nc([N+](=O)[O-])c1S(=O)(=O)c1ccccc1 | -4.3% (inactive)
O=C(O)C[C@H]1c2cc(F)ccc2S(=O)(=O)N1C1CCCCC1 | -10.2% (inactive)
COc1ccc(S(=O)(=O)N2CCN(C(=O)CNC(=O)c3ccc4c(c3)OCO4)CC2)cc1 | -12.9% (inactive)

Structure (SMILES) | activity change, less the hit threshold
CCC(=O)NC(c1cccs1)c1ccc2cccnc2c1O (configuration not stated) | -16.7% (inactive)
C=CCN(CC=C)C(=S)NC(=O)c1ccc(OC)cc1 | 10.1% (active)
Cc1cc(SCC(=O)c2cccc([N+](=O)[O-])c2)nc(=O)[nH]1 | -15.5% (inactive)
CCOc1ccc(NC(=O)c2ccc(NC(=O)CSc3nc4ccccc4c(=O)[nH]3)cc2)cc1 | -13.5% (inactive)
COc1ccc(C(=O)O)cc1S(=O)(=O)Nc1cccc(C(F)(F)F)c1 | -13.4% (inactive)
CN1C(=O)/C(=N/OC(=O)c2ccccc2)c2ccccc21 | -19.8% (inactive)
CN(C)C(=O)c1cc(C(=O)c2ccc(Cl)cc2Cl)c[nH]1 | -14.9% (inactive)
CCCCSc1nnc(CCC)n1N | -8.4% (inactive)
S=c1nc(Cc2ccccc2)[nH]c2ccccc12 | 76.9% (active)
O=C(Cn1cncn1)c1ccccc1Br | -24% (inactive)
O=C(NC(=S)NNC(=O)[C@H]1C[C@@H]1c1ccccc1)c1cccc(F)c1 | -30.9% (inactive)
Cc1ccc(NC(=S)NC(=O)c2sc3ccccc3c2Cl)c(C(=O)O)c1 | 13.9% (active)
O=C(NCCCN1CCOCC1)c1ccc(CS(=O)(=O)Cc2ccccc2Cl)o1 | -26.5% (inactive)
COc1ccc(-c2cc(C(F)(F)F)nc(N3CCCCC3)n2)cc1OC | -16.3% (inactive)
Cc1ccc(/C=N/Nc2nc(C(C)(C)C)cs2)o1 | -0.3% (inactive)
C/C(=N\Nc1nc2ccccc2s1)c1cccs1 | -9.9% (inactive)
O=C(NC(=S)Nc1ccc(N2CCCCC2)cc1)c1ccco1 | 45.9% (active)
Cc1cccc(NC(=S)N/N=C2\CC(C)(C)Oc3ccc(O)cc32)c1 | -9.9% (inactive)
CCOc1ccc(-n2cnc3sc(C)c(C)c3c2=O)cc1 | -26.5% (inactive)
C/C(=N\Nc1nc2ccccc2s1)c1ccc(Br)s1 | -5.9% (inactive)
C/C(CC(=O)Nc1ccccn1)=N\NC(=O)C(=O)Nc1cccc(Cl)c1C | 1.1% (active)
O=C(CSc1nnc(NC(=O)c2ccc(S(=O)(=O)N3CCOCC3)cc2)s1)Nc1ccccc1C(F)(F)F | -15.6% (inactive)
